The campaign covered roughly 53,000 sequences. About 3,700 (7%) were called active. The full list was thinned out, with actives kept by preference. Values without a mark were called inactive.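 The calls were made as follows: active = gene knockdowns whose robust z-score for IL-1 alpha signal is at least 2 or at most -2, so actives lie on both sides; inactive = the rest.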

The source of these data is PubChem BioAssay AID1508600 (Functional Genomics Laboratory (NCATS/FGL), 2020).

A short description of the assay: Components of the Cytosolic LPS Sensing Pathway: Gene Identification via Genome-wide siRNA Screen.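 Also: robust z of the log signal after scaling to non-targeting control siRNA wells of the plate.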 Conditions: RAW264.7 macrophages, IL-1a HTRF, actives lie on both sides, screened at 100 nM (by protocol), cells primed 5 h with Pam3CSK4 first. A digest of the protocol:
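Mouse macrophage line RAW264.7 is transfected with siRNA (100 nM final), grown 48h, primed with TLR ligand Pam3CSK4 5 h and given intracellular LipidA 24 h. IL-1a in supernatant is read by HTRF and viability by luminescence.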
(In general: Time-resolved FRET reads energy transfer from a long-lived donor to a nearby acceptor.)
For GGAGUGAGACAAGUGUAUGTT against Sprr1a, the z-score was -0.0345.
As for GGACAUGGAUGACACUGAUTT against Tsr3, the z-score is -1.99.
For the sequence GGAUCACUUUUAGUUUUCUTT against C230013L11Rik, the z-score is -0.0242.
Next, “GGGUAAACUGUGGAGAAAUTT against Fam214b”: -0.833.
Regarding GCAUAAUUCUAAAGACGGGTT against Zfp143, the z-score was -0.1.
Regarding GCCGGGAGAAAUAAAUGGUTT against Mif, the z-score was -0.654.
On to CGGCAACCGGCACUAUAAATT against Pnoc, for which the z-score is 0.231.
Next, GGUGUCUUUACGUCUCCCATT against Neto1: -2.56 (active).
Next, CCAUGGCCUAGAGCUGGAUTT against Unc5cl: 0.315; “GGAUCAUUGACAGUGAAUATT against Blk”: -1.35; CCUCUUAGAUCAGGAUUAUTT against Usp37: 0.991.
Consider “GAGCAUCUGUGUAGAAGUGTT against Thrsp”, for which the z-score is 0.786.
As for GGGACAAAGAAAAUCUACUTT against Ehf, the z-score was 0.637.
Regarding GGAGCAAGACAUAUAGAAATT against Spsb2, the z-score is 2.26 (active).
In the case of GGUAAUAAACGGUAAAUUGTT against B430306N03Rik, the z-score is -0.763.
For GGUCAAGUCAGUAACUGCATT against Olfr10, the z-score was 0.747.
Next, GGACAACCUUUACUUCUCUTT against Rhox9: -2.78 (active).
Turning to GCUAGGAUUGUUCACAAACTT against Spdef, the z-score was -0.707.
CCUAAAGGUUCCCAACAGUTT against Serpinb3d: the z-score is -0.517.
Next, GCCUAUGUAAAUAGUGCUGTT against Mt3: 0.549; GGAGCUUCGUGGAUAAGAGTT against Padi3: -1.79; CGUGGAGAUCAUCCACUCATT against Inf2: -2.44 (active).
Take GGAGUCCUACGUCAAAGAATT against Pigz: the z-score is -0.251.
For GCCAUAAAACAGAAUCUCATT against Tmco5b, the z-score was -0.309.
For the sequence GGGAAGCAAUAAGUCGCCUTT against Shc4, the z-score is 0.394.
As to GGUAGAGAACCAUUUGCUGTT against Dtnbp1, the z-score is -0.376.
As to GCAUGCGCCCUAAAGGAAATT against Zmynd15, the z-score was 0.687.
Next, GGUAUUUUGACAGAGUCGATT against Add1: -1.24; CGAUGUGGACGAGAAGCUATT against Asap2: -0.702.
Next, GGAAAUCCUGAAGUUUCCUTT against Grk5: 4.41 (active); CCACACCUUCAAAGCGAGATT against L3mbtl4: -0.104.
GGGAAAUUUACAGAAAGUGTT against Igtp: the z-score was 0.956.
Next, GGAAGCUAUGAACAAUACATT against Sulf2: 0.00856; GGAAAGUACCCUAGGAGUUTT against 4921509C19Rik: -1.6; CCUAUGUGUACUUCAUCCUTT against Elovl1: 2.93 (active).
Consider GCUUGUAAAUGGAACGACATT against 0610012G03Rik, for which the z-score was -0.69.
Take GGAGACGAAUCCUUUCAGUTT against Mis12: the z-score was 0.476.
With GGAAGUCUUAGAAGUAGCCTT against Diaph3, the z-score is 0.691.
GGUUCUGAACCAGCUGGAGTT against Chd3: the z-score was 2.72 (active).
Next, GCGAUGAUAAGUGCCUGGUTT against Stk31: -1.58.
Next, GCUGAUGAACGAAUACAACTT against Kcnk5: 1.25; CGCAGAGGUUUUACUUUAATT against Mycbpap: 1.52.
Turning to CGCCAAUUCAUCGUUGACUTT against Ccl3, the z-score is 0.773.
As for GGAGUGUGAUCAAGUUCAUTT against Eya4, the z-score is 2.16 (active).
In the case of GCCUUGGUACACUAAACUCTT against Rhcg, the z-score was -0.426.
Regarding GGCAUCUUUCAUAAAACCGTT against Atad3aos, the z-score is -0.622.
With GGAGCUGGAGACUAAAGCUTT against Slc29a2, the z-score was -0.478.
Consider GGCAGGACGAACAUGGCUATT against Hspb1, for which the z-score is 1.2.
For GCGUAUAAGCUCAGUAGACTT against Phlpp1, the z-score was 1.06.
As for GCAUGAUCAAAUUGUAUCUTT against Nde1, the z-score was -2.21 (active).
Regarding GGAAGAAAUGUCAUCACAATT against Heph, the z-score was 0.193.
Take CCAAAUGACUUUGGUCCUATT against Vax2: the z-score was 0.576.
Turning to GCCAAAUCAUGGGUCUGGUTT against Npas3, the z-score is 0.969.
For the sequence GGAAACCUACUGUUGCACUTT against Wdr59, the z-score is -0.627.
For the sequence GGUGUUCUUGAGCUGUGAGTT against Igfbp7, the z-score was -2.32 (active).
Next, GGGAAUGAACCUAGAAGAGTT against Tymp: -1.2; GGUGGUUGAAGAAAUGGCUTT against Timm8a1: -0.364.
With GCACUAUGACUACAAGAGUTT against Olfr1457, the z-score is -0.965.
For CCGUGGCGUAUGUGAUCAATT against Map3k5, the z-score was -0.249.
Regarding GGAUAACCUUGAGUAGGUGTT against Olfr906, the z-score is 0.484.
As to GGAGAUGGUCUCAUUAAGCTT against Psmd13, the z-score is -1.25.
Consider GCCUGUUCUCAAGACUGACTT against Sema4a, for which the z-score was 2.06 (active).
Consider GGAAUAUUCAGAAUCCCUCTT against Tnfaip8l3, for which the z-score was -0.762.
As to CCUGAUCUAAUCCUAAAUGTT against Pgr, the z-score is -0.171.
Next, GGUUAAAUAUGUAAACCACTT against Slco2b1: 0.0949.
Next, GGUAUUGCUUUCACAUUAUTT against Efr3a: 0.434.
For GGGAACCUCACCAUUAUCATT against Olfr769, the z-score is -0.413.
In the case of GCCGCUUAUAUGUAUCGCUTT against Adipoq, the z-score was 2.54 (active).
Regarding GCCAUUGACUGUACAGGUUTT against Taar4, the z-score is 0.74.
Regarding CCUAACCAUCGACUUCUUCTT against Wfs1, the z-score is -0.189.
For the sequence GGGAUACUUUCUUCGAGGATT against Soga3, the z-score was -2.36 (active).
For GCUAACAAAUGUCAGCAUGTT against Popdc3, the z-score is 0.319.
Consider GAACACCCUGCCGACCAAATT against Tmsb10, for which the z-score was -0.242.
For GCUGUUUUAUCUCCAAUGGTT against Araf, the z-score was 1.73.
GGGUGCACUGGCUAAUAUATT against H2-Ea: the z-score is 1.13.
On to GGAUUGGGUUACAUACAGATT against Scgb2b2, for which the z-score was -0.0731.
Next, GGACUUAUGGCAUUAGAAUTT against Nup88: -1.17.
For GCUAUGUGUUGAUUUAAAGTT against Pdk1, the z-score was 0.422.
As for GGAGAGGAAAAUUGUAUUUTT against Alox12, the z-score was -0.037.
With GGUCAAAGUUAUGCAAUGUTT against Rp9, the z-score is -2.02 (active).
For the sequence GCACAAAUGGGAAUACGACTT against Klhl36, the z-score was -0.94.
Next, GAGAACCAGGCUAUGUCUGTT against Defa-rs10: 0.623.
Regarding CAGUUUUUGGUCUCUAUCUTT against Olfr113, the z-score is 2.27 (active).
As for GAUCCUGCAUCUUUAGUGUTT against Ascl1, the z-score is -0.0831.
As to GGCCUCAUCUUGAAUAUUUTT against Hsd17b3, the z-score is -1.
For GGUAUAAUUGGAAUUGUGATT against Morc1, the z-score was -0.658.
As to GACACCACAGUCAAAUCUGTT against Agr2, the z-score was -2.26 (active).
With GGGCUUUGUUUCCAAGUUGTT against Muc15, the z-score is -0.285.
Take GUACAUUUGCUGGAGCCUCTT against Hps6: the z-score was 0.395.
GGCUGACAAGAGAUUUAAATT against 4930430F08Rik: the z-score is -0.703.
Turning to GGAAGGUAAAUGUCUGCUCTT against Selenok, the z-score was 0.289.
Consider GGAAAACACGAGUUUCCCUTT against Arrdc4, for which the z-score was 1.56.
Turning to GGUUGGAAAUGAAAUCAAUTT against Erc2, the z-score was 2.36 (active).
Regarding GGCGCAGUAUCACAGUCUUTT against Tle1, the z-score is 1.02.
In the case of GGAAUAUCGGACUUUUUCATT against Mis18bp1, the z-score is 0.635.
Next, GGCAUGAAGUUUGAAGCCATT against Cnnm2: -2.47 (active); “GGAAAAAGAGCUUUUGGUCTT against Piwil2”: 0.528; CGACUAUUUGGGUGGCAAGTT against Scin: -0.103.
Regarding GGAAGAACAGAGGCAGAAGTT against Trpv3, the z-score was -0.629.
On to GCUGAAAUAUGUGAGAGCATT against Sdcbp, for which the z-score is 0.016.
Next, UGAGUUGUUUCCAGCUAAATT against Uts2b: -0.506; “GCUGUACCCGAAUGAGUUUTT against Mgat2”: 2.54 (active).
As to GUGGAAAACAAGUGGCGGUTT against Cox7c, the z-score was 0.241.
Take GGACAACGUGCUCAUUAGUTT against Zfp709: the z-score was 0.0713.
As for GCGGCUUUACAAGGAUGACTT against Elob, the z-score was 2 (active).
Next, GCGUGUCUUGCUCUUUUGATT against Usp22: -1.21; GGACCUGGAUCUAUCCUACTT against Lrfn1: -0.969.
